Where “and” joins values, the source holds several entries; their conditions need not be identical. Identical values can stand only once. About 83,000 compounds went through this panel and 20% of them were active in at least one assay; those are over-represented in the sample as a whole.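 96-well plates, one dose, 48 hours. Percent growth reported; active if below 10.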 Calls of active or inactive are those of the source.
tested on: MDA-MB-468 breast; test: NCI-60 one-dose screen, 48 h (100 = growth as untreated, 0 = no growth, -100 = all killed); settings: 10 µM unless noted

SMILES | growth
COc1ccc(-n2c(C)nc3cc(OC)c(OC)cc3c2=O)cc1OC | 114% (inactive)
C=CC[PH+](c1ccccc1)c1ccccc1.C=CC[PH+](c1ccccc1)c1ccccc1.[Pt+2].[S-]c1nc2ccccc2[nH]1.[S-]c1nc2ccccc2[nH]1 | -14% (active)
O=C(CCl)c1ccc([N+](=O)[O-])o1 | -49.5% (active)
CC(C)CCC1(CCO)C(=O)NC(=S)NC1=O | 108% (inactive)
COc1ccc(N)cc1N | 101% (inactive)
CCCCCCCCCCCCCCCCCC1OC[C@@H](COC(=O)O[C@@H](C(=O)O[C@H]2C[C@@]3(O)[C@@H](OC(=O)c4ccccc4)[C@@H]4[C@]5(OC(C)=O)CO[C@@H]5C[C@H](O)[C@@]4(C)C(=O)[C@H](OC(C)=O)C(=C2C)C3(C)C)[C@@H](NC(=O)c2ccccc2)c2ccccc2)O1 (stereo not given in full) | 21% (inactive)
C#Cc1ccc2c(c1)C(c1ccccc1F)=NCC(=O)N2C | 26% (inactive)
O=C(CBr)Nc1ccc(Cl)cc1 | 92.8% (inactive)
O=C(O)c1cc(Cc2ccc(O)c(C(=O)O)c2)ccc1O (tested in a mixture with another compound) | -46.8% (active)
O=S(=O)(c1ccc(Cl)cc1)C(Cl)(Cl)Cl | -20.4% (active)
COc1ccc(/C=C\c2cc(OC)c(OC)c(OC)c2)cc1OCC(=O)Nc1nc2ccc(F)cc2s1 | 37.3% (inactive)
[Cl][Sn]([c]1ccccc1)([c]1ccccc1)[c]1ccccc1 | -75% (active)
COC(=O)[C@H](Cc1ccccc1)NNC(=O)c1csc([C@@H](C[C@H](C(C)C)N(C)C(=O)[C@@H](NC(=O)[C@H]2CCCCN2C)C2CC2)OC(C)=O)n1 | -11.2% (active)
CN(C)CC1(N)C(=O)NC(=O)NC1=O | 94.6% (inactive)
COc1cc(/C=C\c2cc(OC)c(OC)c(OC)c2)cc(N/C=C\C(=O)c2cc(OC)c(OC)c(OC)c2)c1OC | -10.6% (active)
COC(=O)CC12CC(NC(=O)c3csc([C@@H](C[C@H](C(C)C)N(C)C(=O)[C@@H](NC(=O)[C@H]4CCCCN4C)C(C)C)OC(C)=O)n3)(C1)C2 | 38.6% (inactive)
CC[C@H](C)[C@H](NC(=O)c1ccccn1)C(=O)N(C)[C@H](C[C@@H](OC(C)=O)c1nc(C(=O)N[C@@H](Cc2ccccc2)C[C@H](C)C(=O)OC)cs1)C(C)C | -7.06% (active)
CC[C@]12C=CCN3CC[C@@]4(c5ccc(OC)cc5N(C)[C@H]4[C@@](O)(C(=O)OC)[C@@H]1OC(=O)CCCN1CCN(CCCC(=O)O[C@@H]4[C@]5(CC)C=CCN6CC[C@@]7(c8ccc(OC)cc8N(C)[C@H]7[C@@]4(O)C(=O)OC)[C@@H]65)CC1)[C@@H]32 | -88.4% (active)
N#CCCc1ccccc1 | 101% (inactive)
COc1cc([N+](=O)[O-])c2nc(C)ccc2c1[N+](=O)[O-] | -9.11% (active)

SMILES | growth
c1cnc2[nH]cc(-c3csc(-c4cn(CCCCN5CCCCC5)c5ccccc45)n3)c2c1 | 98.6% (inactive)
Oc1ccc(O)c2c1C1(Cl)C(Cl)=C(Cl)C2(Cl)C1(Cl)Cl | 4.54% (active)
CCOC(=S)S[C@H]1C[C@@H]2[C@H](CC[C@]3(C)C(=O)CC[C@@H]23)[C@@]2(C)CCC(=O)C=C12 | 101% (inactive)
COc1cccc2c1c(C(=O)C(=O)Nc1ccn[nH]1)cn2Cc1ccc(F)cc1 | 43.3% (inactive)
CC(=O)Nc1nc2c(s1)CC[C@@]1(C)C2=CC[C@H]2[C@@H]3CC[C@H](O)[C@@]3(C)CC[C@@H]21 | 58.2% (inactive)
CCCCNCCc1ccccn1 | 117% (inactive)
CC1(C)N(Nc2ccccc2)C(=O)C2CCCN21 (stereo not given) | 79.2% (inactive)
O=P(O)(Nc1ccccc1)Nc1ccccc1 | 90.2% (inactive)
CC1(C)N=C(N)N=C(N)N1c1ccc(CNC(=O)Nc2ccc(S(=O)(=O)F)c(Cl)c2)c(Cl)c1 | 30.2% (inactive)
CC[C@H](C)[C@H](NC(=O)[C@H]1CCCCN1C)C(=O)N(C)[C@H](C[C@@H](OC(C)=O)c1nc(C(=O)NC23CC(C(=O)OC)(C2)C3)cs1)C(C)C | 4.52% (active)
O=C1NC(=O)C(=Cc2cn(CCCCCCn3c4ccccc4c(=O)c4ccccc43)c3ccccc23)C(=O)N1 | -26% (active)
C/C=C(\C)C(=O)O[C@@H]1C(O)[C@H]2OC(COC(=O)CCC(=O)CCCCCC[C@H](CCCCC)O[C@@H]3OC(C)[C@H](OC(C)=O)C(O)[C@H]3O2)[C@H]1OC(=O)/C=C/c1ccccc1 (stereo not given in full) | -8.84% (active)
CCn1nccc1NC(=O)C(=O)c1cn(Cc2ccc(F)cc2)c2cccc(OC)c12 | 102% (inactive)
C[C@@H]1C/C=C\C(=O)O[C@H](/C=C/C#C/C=C/C(C)(C)[C@@H](O)c2cccc(O)c2Br)[C@@H](C)/C=C/[C@H](C)C[C@H](OC(N)=O)C1 | 33.6% (inactive)
NC(=O)SCC(=O)Nc1ccc([As](=O)(O)O)cc1 | 87.2% (inactive)
Nc1ccc2c(c1)Cc1cc(N)ccc1-2 | 67.3% (inactive)
COc1cc(NCCCN=C(N)N)c2ncccc2c1 | -37.1% (active)
C/C(=C\c1ccc(Cl)c(Cl)c1)[N+](=O)[O-] | -77.9% (active) and 93.8% (inactive)
CC1=CC(=O)CCC12CCOC2=O (stereo not given) | 105% (inactive)
Clc1ccc(COC(Cn2ccnc2)c2ccc(Cl)cc2Cl)c(Cl)c1 (stereo not given) | 33.3% (inactive)
